# Laboratory results: ChEMBL document CHEMBL3988442, “University of Dundee, Small-Polar-MMV Screening Library” (2021)
# The campaign covered roughly 69,000 compounds. About 950 (1.4%) showed an effect of 50% or more. The sample as a whole holds a higher share of strong results than the screen did.
# Tested on: Mycobacterium tuberculosis
# Experiment: Cornell M. t heat shock assay; note: in the data most compounds retested in dose-response had high values
# Assay type: functional, organism-based
# Set-up: dose or concentration left out as unconfirmed
row,Structure (SMILES),Percent Effect [%]
1,Cc1cc(NC(=O)C(C)Nc2cccc(COCc3ccco3)c2)on1 (stereo not drawn),4.042
2,O=C(NC1CC1)c1cn(C2CCN(c3cc(C4CC4)ncn3)CC2)nn1,61.79
3,CC(C)c1ccc(C(CN)N2CCc3sccc3C2)cc1 (stereo not drawn),92.4
4,O=C(C1CCC1)N1CC[C@H](O)[C@@H]1Cc1cccnc1.O=C(O)C(F)(F)F,0.09339
5,Cc1cn2c(n1)C(CNCC1=Cc3cc(Cl)ccc3OC1)CCC2 (stereo not drawn),99
6,CC(=O)N1CCc2c(nc(N(C)C)nc2NCc2cccs2)C1,-2.548
7,CCOCCCn1c(NC(=O)c2cc(C)on2)nc2ccccc21,59.74
8,CCC1(O)CCCN(c2nc(-c3ccccn3)nc3c2c(C)nn3C)C1 (stereo not drawn),100.9
9,CC(=O)N1CCCC1c1nnn2cc(NCc3cccnc3)ccc12.O=C(O)C(F)(F)F.O=C(O)C(F)(F)F (stereo not drawn),27.19
10,Cn1c2ncccc2c(=O)n1CC(=O)NCCC1=CCCCC1,-2.25
11,CN1CCc2nc(C3CCCCN3Cc3ccccc3Cl)ncc2C1 (stereo not drawn),-4.117
12,COc1cccc(N2Cc3nc(=O)n(Cc4cccc(F)c4)n3C2=O)c1,19.15
13,CC(Cn1cccn1)NCc1nc(-c2cccs2)no1 (stereo not drawn),22.29
14,Cc1nc(C2CCN(Cc3ncc[nH]3)CC2)no1.O=CO,-19.83
15,Cc1ccc(N2CCC(c3[nH]ncc3Cc3ccccc3)CC2)nn1,102.6
16,CCn1ncc2c1CN(C(=O)Cc1cccs1)CC2COC.O=C(O)C(F)(F)F (stereo not drawn),1.467
17,COCCN(C/C=C/c1ccccc1)Cc1ccccn1,61.37
18,Nc1ncc2c(n1)CN(C1CCCC1)C2=O,101.8
19,COCc1ccc(CN2CCC(O)(Cn3ccc4ncccc43)CC2)o1.Cl,-9.994
20,CCc1cnc(CN(C)C2CCN(CC(=O)Nc3cc(C)on3)C2)o1 (stereo not drawn),-19.35
21,O=C(Cc1ccccn1)N1CCN2C[C@H](Oc3cccc(F)c3)C[C@H]2C1.O=C(O)C(F)(F)F.O=C(O)C(F)(F)F,-12.23
22,Cc1ccc(CNCc2nccn2C)c(OCC2CC2)c1,39.25

row,Structure (SMILES),Percent Effect [%]
1,Cn1ccnc1CNC1CCCOc2c1ccc1ccccc21 (stereo not drawn),95.81
2,Cc1cccc(CNC(Cc2ccsc2)c2nc(C)c(C)s2)n1.Cl (stereo not drawn),106.6
3,CC(C)CN1CCC2(CCCNC2)C1=O.Cl (stereo not drawn),-13.24
4,NC(=O)CN1CCC(c2noc3cc(F)ccc23)CC1,-31.79
5,O=C1c2cnc(N3CCCC3)nc2CN1C1CCS(=O)(=O)C1 (stereo not drawn),9.039
6,FC(F)Oc1ccccc1CN1CCCC(c2nccn2CC2CC2)C1 (stereo not drawn),23.85
7,Cc1cc(NCc2ccc(C#N)cc2)n2nc(C)cc2n1,-9.847
8,Cc1cccc(NC(=O)N2CCCn3cnc(CN(C)C(C)C)c3C2)c1.O=C(O)C(F)(F)F,-43.51
9,O=C(O)C(F)(F)F.O=C(O)C(F)(F)F.O=C(O)C(F)(F)F.c1ccc(N2CC3(CCN(Cc4cccnc4)C3)C2)nc1,-1.371
10,FC(F)(F)c1ccc(-c2noc3c2CN(CC2CCCO2)CC3)cc1 (stereo not drawn),46.47
11,O=C(Cn1cccc2cc(-c3ccc(F)cc3)nc1-2)N1CCC(O)CC1,-13.39
12,O=c1cc(CN2CCCC2)nc2n1CCCN(Cc1ccsc1)C2,-27.96
13,CC(C)c1nc(CN2CCCCC2)cs1,0.8394
14,Cc1cccc(CN2CCOCC3(CCN(C4CCOCC4)C3)C2)c1.O=C(O)C(F)(F)F.O=C(O)C(F)(F)F (stereo not drawn),-7.998
15,CC(C)(C)OC(=O)NCC1CCCCN1Cc1ccncc1 (stereo not drawn),24.03
16,Cc1cccc(N2CCC3(CCCN(C(=O)c4cccnc4)C3)C2)n1.O=C(O)C(F)(F)F.O=C(O)C(F)(F)F (stereo not drawn),-32.42
17,Cc1nc(CNCC2Cn3nncc3CO2)cs1.O=C(O)C(F)(F)F (stereo not drawn),3.892
18,O=C(O)C(F)(F)F.O=C1CC[C@H]2[C@H](CCN2c2ncccn2)N1c1ccccc1,21.09
19,Cl.Cl.c1ccc2c(c1)C(NC1CCCC1)CC21CCNCC1 (stereo not drawn),-6.748
20,CC(Nc1cccc(COCc2ccco2)c1)C(=O)NC(N)=O (stereo not drawn),0.6149
21,COc1c[nH]c(C(=O)Nc2nc(C)cs2)cc1=O,69.04
